Lassa entry inh: inhibitors of Lassa virus binding or cell entry; Potency, µM (highest dose often 37.9 µM), for inactives: top-dose activity change, negative = inhibition, hits mostly inhibitors; 300,000 compounds, 1.2% hits; Lassa virus pseudotype entry inhibition, cell reporter; calls by dose curve; tested in HEK293 cells; also: potency is read from the fitted curve at half-maximal effect; nearly all actives have a fitted effect of over 50% in size
Vaccinia mCherry: vaccinia inhibition (mCherry reporter); 310,000 compounds, 0.63% hits; Vaccinia virus mCherry reporter infection, fluorescence; Potency, µM (series often up to 36.5 µM), for the others: top-dose activity change, negative = inhibition, most hits filed as inhibitors; calls by dose curve; tested in A549 cells; also: potency is read from the fitted curve at half-maximal effect; nearly all actives have a fitted effect of over 35% in size
HCMV antiviral: blocks human cytomegalovirus replication; activity change, negative = inhibition, % at 57.5 µM; 410,000 compounds, 4.5% hits; HFF cells, HCMV-luciferase reporter, 72 h; hits give low values; in the data active = activity change below about -60%; inconclusive = no clear call, values can overlap the other calls; inactive = above about -39%
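After 16 h attachment at 37C, HFF cells received test compound and HCMV-luciferase (1 PFU/cell); reporter luminescence read 72 h later, data normalized against buffer-only and known inhibitor Salinomycin.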
MARV entry inh: inhibitors of Marburg virus binding or cell entry. Potency, µM (highest dose often 37.8 µM), inactives show at the highest dose activity change, negative = inhibition, usual class: inhibitors. Marburg virus pseudotyped entry inhibition, cell reporter. 300,000 compounds, 1.8% hits; calls by dose curve; tested in HEK293 cells; also: potency is read from the fitted curve at half-maximal effect
FMDV inh: antivirals against foot and mouth disease virus; FMDV antiviral cell-based qHTS; Potency, µM (doses to about 57.9 µM), for the others: at the top dose activity change, negative = inhibition, usual class: inhibitors; 410,000 compounds, 1.2% hits; calls by dose curve; tested in HEK293T cells; also: read-out not given here; potency is read from the fitted curve at half-maximal effect; nearly all actives have a fitted effect of over 45% in size
Vaccinia Venus: vaccinia inhibition (Venus reporter); Vaccinia virus Venus reporter expression, fluorescence; Potency, µM (highest dose often 36.5 µM), for inactives: at the top dose activity change, negative = inhibition, usual class: inhibitors; 330,000 compounds, 0.46% hits; calls by dose curve; tested in A549 cells; also: potency is read from the fitted curve at half-maximal effect; nearly all actives have a fitted effect of over 30% in size
* marks the source's active call; other numbers are inactive results; i = inactive; ? = inconclusive; . = no result given; [ ] = another dose, or the depositor's remark. Only some compounds are listed: those with a hit (about 6.5% of all), similar ones and a draw of the others. % is scaled to controls: 0 for no effect and ±100 for the full control effect.

SMILES | Lassa entry inh | Vaccinia mCherry | HCMV antiviral | MARV entry inh | FMDV inh | Vaccinia Venus
COc1ccccc1N1CCN(CCS(=O)(=O)c2cc(Cl)ccc2Cl)CC1 | . | 8.9µM* | -20 | . | -12% | ?
O=c1[nH]c(CN2CCN(C/C=C/c3ccccc3)CC2)nc2cc(Cl)ccc12 | 1% | -29% | 1 | 4.1µM* | -23% | -22%
Clc1ccccc1NC1=NCCCS1 | 2% | -22% | ? | 2%[46.1 µM] | 9% | -3%
CC(C)CC(O)(c1ccccc1)C(CN1CCOCC1)c1ccccc1 (centres undefined) | -5%[46.1 µM] | -23% | ? | -10%[46.1 µM] | -23% | -16%
COc1ccc2[nH]c3nc(SC(C)C)nnc3c2c1 | 2.2µM* | -14% | -21 | ? | 13µM* | -9%
CC(C)=CCc1c(-c2ccc(O)cc2O)oc2c3c(cc(O)c2c1=O)OC(C)(C)C=C3 | . | 1% | . | . | ? | -12%
O=C(Oc1c(-c2ccccc2)c(=O)n2c3c(cccc13)CC2)c1cccc([N+](=O)[O-])c1 | -6%[46.1 µM] | -2% | -72* | ? | -12% | -18%
O=C(Nc1cccc(F)c1)c1ccc2oc(=O)n(Cc3ccccc3)c2c1 | -12%[46.1 µM] | -17% | -68* | . | ? | -12%
Cc1ccc(Cl)cc1N1CCN(C(=O)c2ccc3nc[nH]c3c2)CC1 | ? | -20% | -61* | ? | -16% | -9%
CCC(=O)N1CC2(CN(C(=O)NC(C)C)C2)c2c(n(C)c3cc(OC)ccc23)[C@H]1CO | . | . | 15 | . | . | .
COc1cc(CNC2CCCCCCC2)cc(Br)c1OCC#N | -17% | -1% | ? | 12µM* | 0% | -29%
O=Cc1ccccc1OCCN1CCCC1=O | . | . | -63* | . | -11% | .
CCCc1nnc(NC(=O)CCC(=O)N2CCN(Cc3cc(Cl)ccc3OC)CC2)s1 | . | . | -18 | . | -24% | .
Cc1cc(S(=O)(=O)NCCC2=CCCCC2)ccc1Br | -31% | -16% | -27 | 0% | 44% | -17%
c1ccc(-c2cccc(-c3ccccc3)n2)cc1 | . | . | -65* | . | 54% | .
O=C(NCc1cccc(C(F)(F)F)c1)O[C@H]1CC[C@@]23CCCN2C(=O)CCC[C@H]3[C@H]1Cc1ccccc1 | . | . | -17 | . | . | .
COc1ccc(N2CCN(C(=O)c3cccc(NC(=O)c4ccco4)c3)CC2)cc1 | ? | -7% | . | -11% | 18% | -6%
CCCCCCn1c(=O)n2n(c1=O)C[C@]1(OC(=O)NCC3CCCCC3)CN(S(=O)(=O)c3ccc(C)cc3)C[C@]1(O)C2 | . | ? | 12 | . | ? | 10µM*
CCOc1ccc(CNC(=O)CC(C)n2nc(C)cc2C)cc1OC (centres undefined) | 10%[46.1 µM] | i | 0 | . | -7% | -7%
CC[C@@H]1[C@H]2CCCC(=O)N3CC[C@@H](C[C@@H]1OC(=O)Nc1ccc4c(c1)OCO4)[C@@H]23 | . | i | . | . | . | -29%
O=C(NCCC1=CCCCC1)c1ccc(Cl)c(S(=O)(=O)N2CCOCC2)c1 | -21% | . | -66* | -11% | ? | .
CCOc1ccccc1NC(=O)CSc1nc(=O)n(CCN2CCOCC2)c2c1CCCC2 | -4% | -22% | -81* | 25% | 1% | -9%
Brc1ccc(CN2CCCc3nc(-c4ccccc4)ccc32)cc1 | . | . | -81* | . | . | .
C/C(=N\Nc1ccc(F)cc1F)c1ccccc1O | . | -19% | -69* | 5%[46.1 µM] | 44% | -4%
CC(C)(C)OC(=O)N1CCC(c2c(C(=O)NCc3ccc(F)cc3)cnn2-c2ccc(F)cc2)CC1 | ? | -20% | 7 | . | -19% | -26%
SMILES | Lassa entry inh | Vaccinia mCherry | HCMV antiviral | MARV entry inh | FMDV inh | Vaccinia Venus
CC(=O)Oc1ccc2c(c1)CC[C@@H]1[C@@H]2CC[C@]2(C)[C@@H](O)CC[C@@H]12 | . | i | . | . | -7% | -9%
Cc1ccc(CSc2nc3cccnc3n2Cc2ccc(C(=O)NC3CCCCC3)cc2)cc1 | 4%[46.1 µM] | ? | 20 | . | 23% | 11µM*
Cc1ccc(Cn2c(SCCN3CCCCC3)nc3c2c(=O)n(C)c(=O)n3C)cc1 | ? | . | -100* | ? | 0% | ?
CCN(CC)S(=O)(=O)c1ccc(C(C)NC(=O)Cc2c[nH]c3ccccc23)cc1 (centres undefined) | 2.6µM* | -1% | 14 | -19% | -22% | -9%
CC(NC(N)=O)C(=O)Nc1ccc(Cl)c(S(=O)(=O)Nc2ccc(Br)cc2)c1 (centres undefined) | 8%[46.1 µM] | i | 32 | 7%[46.1 µM] | 29% | -7%
C=CCN1c2ccccc2[C@]23CCC(=O)N(CCCOC(C)C)C2=NC(C(=O)OC)=C(C(=O)OC)[C@H]13 | . | . | . | -10%[14.2 µM] | . | .
COc1ccccc1CN1CCCC(C(=O)c2ccccc2SC)C1 (centres undefined) | ? | -13% | -5 | 10µM* | -21% | -20%
COc1ccc(CCNC(=S)Nc2ccc(OC)cc2)cc1 | 1% | . | -66* | -22% | -6% | .
CC(C)CC1NC(=O)c2cc3ccccc3cc2-n2c1nc1ccc(F)cc1c2=O (centres undefined) | . | -6% | -30 | . | ? | -28%
Cc1cccc(CSc2nnnn2-c2ccccc2)c1 | 10µM* | -3%[1.46 µM] | 23 | ? | 3% | -7%
CC(=O)N1c2ccc(S(=O)(=O)N3CCC(C(=O)Nc4cc(C)ccn4)CC3)cc2CC1C (centres undefined) | . | . | -69* | . | ? | .
O=C(NNC(=O)c1cc(-c2ccncc2)nc2ccccc12)Nc1ccc(F)cc1 | 5% | 0% | 14 | -11% | 23% | -4%
COc1cccc(CNC(=O)CCS(=O)(=O)Cc2ccc(C)cc2)c1 | 0%[46.1 µM] | -28% | -32 | 22%[46.1 µM] | -2% | ?
COc1ccc(NC(=O)CN2CCCCC2)cc1S(=O)(=O)N1CCCCC1 | ? | -7% | 10 | -19% | -5% | -20%
COc1ccc(-c2cc(-c3cccs3)c(C#N)c(SCC(=O)NCc3ccco3)n2)cc1 | ? | . | . | 0.46µM* | 18% | .
CCCCOC(=O)Nc1ccc(N2CCCCC2)cc1 | 8.9µM* | -17% | 145 | ? | 4% | -11%
COCC(=O)O[C@]1(CCN(C)CCCc2nc3ccccc3[nH]2)CCc2cc(F)ccc2[C@@H]1C(C)C | 5.2µM* | -17% | -98* | 7.3µM* | ? | ?
COc1cc(/C=N\Nc2ccc([N+](=O)[O-])cc2)ccc1OCC(=O)Nc1ccc(C)c(C)c1 | -24% | . | -72* | -10% | -26% | -8%
CC(=O)NS(=O)(=O)c1ccc(NC(=O)C(Sc2ccccc2)c2ccccc2)cc1 (centres undefined) | -2% | . | 10 | 11% | -22% | 1%
O=C(O)[C@H]1CC(=O)N(Cc2cccs2)C1 | . | . | . | 9% | . | .

Screening results as filed in PubChem BioAssay.
